Among the test systems are SK-MEL-2 melanoma; EKVX NSCLC; SN12C renal; UO-31 renal; TK-10 renal; ACHN renal; CAKI-1 renal; A498 renal; CCRF-CEM leukemia; MOLT-4 leukemia; SR leukemia; RPMI-8226 leukemia; OVCAR-8 ovarian; OVCAR-5 ovarian; OVCAR-4 ovarian; SK-OV-3 ovarian; IGROV1 ovarian; OVCAR-3 ovarian; HS 578T breast; NCI/ADR-RES ovarian.
Holding throughout (assay): NCI-60 one-dose screen, 48 h (100 = growth as untreated, 0 = no growth, -100 = all killed)
What all share (conditions): 10 µM unless noted

About 83,000 compounds went through this panel and 20% of them were active in at least one assay; those are over-represented in the sample as a whole.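 Cell lines were cultured in 96-well plates, exposed to a single compound concentration, and assessed for percent growth 48 hours later.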 A number with no mark means an inactive call. Activity calls are given as the source filed them. The calls were made as follows: active = growth percent below 10; inactive = the rest.

For `CC(=O)ON1CCCC(P(=O)(OCCSC(=O)C(C)(C)C)OCCSC(=O)C(C)(C)C)C1=O` (stereo not given), the growth is 50.6% with SK-MEL-2 melanoma; 22.8% in the assay with EKVX NSCLC; 3.59% (active) with SN12C renal; -0.776% (active) in the assay with UO-31 renal; 27.2% in the assay with TK-10 renal; 20.1% in the assay with ACHN renal. The growth was 24% with CAKI-1 renal; -8.82% (active) with A498 renal; -6.31% (active) with CCRF-CEM leukemia; 15.5% in the assay on MOLT-4 leukemia; 6.15% (active) in the assay on SR leukemia; -17.3% (active) with RPMI-8226 leukemia. Besides, the growth in the assay with OVCAR-8 ovarian was 10.7%; in the assay with OVCAR-5 ovarian, 89.2%; in the assay on OVCAR-4 ovarian, 29.7%; with SK-OV-3 ovarian it was 38.6%; in the assay on IGROV1 ovarian, 16.3%; with OVCAR-3 ovarian it was 10.4%. In addition, the growth with HS 578T breast is 19.6%; in the assay on NCI/ADR-RES ovarian, 13.2%.

As for `CNCc1cccc2c1OCCOCCOCCNS(=O)(=O)c1ccc(cc1)-c1cnc(N)c(n1)C(=O)N2`, the growth with SK-MEL-2 melanoma was 30%; with EKVX NSCLC, 77.4%; in the assay on SN12C renal it was 19.2%; with UO-31 renal it was 77.6%; with TK-10 renal, 41.7%; with ACHN renal it was 54.7%. Moreover, the growth is 28.4% in the assay with CAKI-1 renal; 51.5% in the assay on A498 renal; 7.66% (active) in the assay on CCRF-CEM leukemia; 8.14% (active) in the assay on MOLT-4 leukemia; 3.81% (active) in the assay with SR leukemia; 65.6% with RPMI-8226 leukemia. The growth was 28% in the assay with OVCAR-8 ovarian; 56.3% in the assay with OVCAR-5 ovarian; 50.4% in the assay on OVCAR-4 ovarian; 27.9% with SK-OV-3 ovarian; 24.8% in the assay with IGROV1 ovarian; 2.52% (active) in the assay on OVCAR-3 ovarian. The growth is 48.7% in the assay on HS 578T breast and 108% in the assay with NCI/ADR-RES ovarian.

`N#Cc1c(-c2ccccc2)nc(SCC(O)CN2CCOCC2)nc1N1CCOCC1` (stereo not given): the growth in the assay with SK-MEL-2 melanoma is 7.33% (active); in the assay on EKVX NSCLC, 65.4%; with SN12C renal it was 57.8%; in the assay with UO-31 renal, 41.7%; with TK-10 renal it was 40.8%; with ACHN renal it was 54.4%. In addition, the growth was 37.4% in the assay on CAKI-1 renal; -3.34% (active) with A498 renal; 88% in the assay with CCRF-CEM leukemia; 83.2% with MOLT-4 leukemia; 85.1% in the assay with SR leukemia; 105% in the assay on RPMI-8226 leukemia. In addition, the growth in the assay with OVCAR-8 ovarian was 33.4%; with OVCAR-5 ovarian, 61.2%; with OVCAR-4 ovarian, 68.6%; in the assay on SK-OV-3 ovarian it was 41.1%; in the assay on IGROV1 ovarian, -29.5% (active); in the assay with OVCAR-3 ovarian, 35.4%. Also, the figures for the growth with HS 578T breast and with NCI/ADR-RES ovarian were 6.19% (active) and 72.7%, respectively.

As for `CC1CCN(C(=S)SCC(=O)NC(=O)c2ccccc2)CC1`, the growth in the assay on SK-MEL-2 melanoma was 102%; in the assay with EKVX NSCLC, 102%; in the assay with SN12C renal, 109%; in the assay with UO-31 renal, 92%; in the assay with TK-10 renal it was 99.8%; in the assay with ACHN renal, 112%. For the same molecule, the growth with CAKI-1 renal is 102%; with A498 renal, 99.6%; in the assay with CCRF-CEM leukemia it was 106%; with MOLT-4 leukemia, 93.6%; with SR leukemia, 80.6%; with RPMI-8226 leukemia, 102%. Besides, the growth was 112% in the assay with OVCAR-8 ovarian; 101% with OVCAR-5 ovarian; 96.6% in the assay with OVCAR-4 ovarian; 104% in the assay with SK-OV-3 ovarian; 107% with IGROV1 ovarian; 111% in the assay with OVCAR-3 ovarian. For the same molecule, the results for the growth with HS 578T breast and in the assay on NCI/ADR-RES ovarian were 102% and 105%, respectively.

For `C=CC(=O)Nc1ccc(Oc2nccc(Nc3nnc(-c4ccc(C)cc4)s3)n2)cc1`, the growth is 79.4% in the assay with SK-MEL-2 melanoma; 103% in the assay with EKVX NSCLC; 84% with SN12C renal; 55.7% with UO-31 renal; 135% in the assay on TK-10 renal; 68.5% with ACHN renal. In addition, the growth was 41.1% in the assay on CAKI-1 renal; 83.3% with A498 renal; 50.5% in the assay on CCRF-CEM leukemia; 68.6% in the assay on MOLT-4 leukemia; 36.2% with SR leukemia; 61.8% in the assay with RPMI-8226 leukemia. The growth in the assay with OVCAR-8 ovarian is 81.4%; in the assay on OVCAR-5 ovarian it was 105%; with OVCAR-4 ovarian, 99%; with SK-OV-3 ovarian, 78%; with IGROV1 ovarian it was 62.5%; in the assay on OVCAR-3 ovarian it was 43%. Besides, the growth is 67.4% in the assay with HS 578T breast and 59.1% in the assay on NCI/ADR-RES ovarian.

Take `CCOC(=O)c1cnc2c(N=Nc3ccc(OC)cc3)c(N)nn2c1N`: the growth is 102% in the assay on SK-MEL-2 melanoma; 103% in the assay with EKVX NSCLC; 95.2% in the assay on SN12C renal; 94.2% in the assay with UO-31 renal; 104% in the assay with TK-10 renal; 109% with ACHN renal. The growth was 96.6% with CAKI-1 renal; 92.5% with A498 renal; 103% in the assay with CCRF-CEM leukemia; 88% in the assay with MOLT-4 leukemia; 112% in the assay with SR leukemia; 104% in the assay on RPMI-8226 leukemia. Also, the growth in the assay with OVCAR-8 ovarian was 102%; with OVCAR-5 ovarian, 110%; in the assay with OVCAR-4 ovarian it was 111%; with SK-OV-3 ovarian it was 108%; with IGROV1 ovarian it was 93.7%; in the assay on OVCAR-3 ovarian, 113%. For the same molecule, the figures for the growth in the assay on HS 578T breast and with NCI/ADR-RES ovarian were 104% and 98.9%, respectively.

Consider `COc1ccc(/C(C)=C(\c2ccc(Cl)cc2)c2ccc(OCCN3CCCCC3)cc2)cc1`, for which the growth in the assay on SK-MEL-2 melanoma was 56.2%; in the assay with EKVX NSCLC, 69.1%; in the assay with SN12C renal, 69.2%; with UO-31 renal it was 48.1%; in the assay on TK-10 renal, 95.7%; in the assay on ACHN renal, 77.3%. The growth was 37.2% in the assay on CAKI-1 renal; 86.8% in the assay with A498 renal; 37.5% in the assay with CCRF-CEM leukemia; 41.6% in the assay on MOLT-4 leukemia; -7.55% (active) in the assay with SR leukemia; 7.75% (active) with RPMI-8226 leukemia. Also, the growth was 69.6% with OVCAR-8 ovarian; 67.9% with OVCAR-5 ovarian; 59.9% in the assay on OVCAR-4 ovarian; 77.5% in the assay on SK-OV-3 ovarian; 64.5% in the assay on IGROV1 ovarian; 74.9% in the assay on OVCAR-3 ovarian. Besides, the growth in the assay with HS 578T breast is 63.6%; in the assay on NCI/ADR-RES ovarian it was 76.8%.
